# Measurements taken from PubChem BioAssay (NCATS).
# Records with an inconclusive call do not appear. Where a call stands in place of a potency, no number is given. Unmarked numbers belong to inactive results. Active and inactive are the calls of the source. Calls follow the shape of the dose curve; as a rule, active = well fitted curve in the direction sought with a large enough effect; inconclusive = small, poorly fitted or top-dose-only effect, or another doubt; inactive = no such curve, though single readings can be large; an effect the other way counts as inactive or inconclusive.
# Assays:
# [1] = biological target: Aldehyde dehydrogenase, mitochondrial (Homo sapiens) (UniProt P05091); assay: qHTS for Inhibitors of the Aldehyde Dehydrogenase Family (ALDH2) Primary screen (AID 2061308); also: nearly all actives have a fitted effect of over 55% in size
# [2] = biological target: Retinaldehyde dehydrogenase 3 (Homo sapiens) (UniProt P47895); assay: qHTS for Inhibitors of the Aldehyde Dehydrogenase Family (ALDH1A3) Primary screen (AID 2061315)
SMILES,Potency [1],Potency [2],"activity change, negative = inhibition [1]","activity change, negative = inhibition [2]"
O=C([C@H](Cc1ccc(O[S+](=O)([O-])c2cccc3cnccc23)cc1)N[S+](=O)([O-])c1cccc2cnccc12)N1CCN(Cc2ccccc2)CC1,inactive,inactive,,
C=Cc1cc(F)c(S(=O)(=O)N2CCN(S(=O)(=O)c3ccc4c(c3)OCCO4)CC2)cc1F,inactive,inactive,,
NC(=O)C1CCN(c2nc(-c3ccccc3)cs2)CC1,inactive,inactive,,
O=C(O)c1sc2c(c1-c1nc3ccccc3s1)CCNC2,inactive,inactive,,
COc1ccccc1-c1nnc2n1N=C(c1ccc(OC(F)F)c(OCC3CC3)c1)CS2,inactive,inactive,,
O=C(Nc1ccc(Cl)cc1)c1ccccc1NCc1ccncc1,inactive,inactive,,
c1ccc(COc2cccc(-c3nc4ccccc4s3)c2)cc1,inactive,inactive,,
Cc1c(Cl)cccc1S(=O)(=O)Nc1nc(NCCc2ccccc2)nc2c1CN(Cc1ccccc1)CC2,inactive,inactive,,
CCCn1c(-c2ccc(F)cc2)nc2c(NCCCN(CC)CC)nc(C)nc21,inactive,inactive,,
Cc1ccc(-c2cc(C(=O)Nc3ccn[nH]3)c3ccccc3n2)cc1C,inactive,inactive,,
O=C(O)c1ccnc2c(O)cccc12,inactive,inactive,,
CCCn1c(C)nc2c(NCCOC)nc(C)nc21,inactive,inactive,,
O=C(Nc1ccc2ccccc2c1)Nc1nnc(-c2ccc(Cl)cc2Cl)s1,inactive,inactive,,
Cc1cccc(-c2ccc3ncnc(NCc4cccc(F)c4)c3c2)c1,inactive,inactive,,
CCOc1ccc(CCNC(=O)c2ccc3[nH]ccc3c2)cc1OCC,inactive,inactive,,
C[C@@H]1CN(c2c(F)c(F)c3c(=O)c(C(=O)O)cn(C4CC4)c3c2F)C[C@H](C)N1,,,-0.742% [at 11.2 µM],1.69% [at 11.2 µM]
O=C(CSc1nnc(-c2cccc([S+](=O)([O-])N3CCCC3)c2)n1-c1ccccc1)Nc1ccc2c(c1)OCCO2,inactive,inactive,,
CC(=O)c1ccccc1-c1csc2ncnc(Sc3nnnn3C)c12,inactive,inactive,,
Cc1ccc(OCCn2c(CCNC(=O)C3CC3)nc3ccccc32)cc1,inactive,inactive,,
Cn1nnnc1Sc1ncnc2scc(-c3ccc4ccccc4c3)c12,inactive,inactive,,
Cc1cc(C)nc(NC(=S)N2CCN(c3ccc(C(F)(F)F)cc3[N+](=O)[O-])CC2)c1,inactive,inactive,,

SMILES,Potency [1],Potency [2],"activity change, negative = inhibition [1]","activity change, negative = inhibition [2]"
Cc1ccc(-c2cc(C(=O)NC3CCCCC3)c3ccccc3n2)cc1C,inactive,inactive,,
COCCN(CCOC)c1nc(C)nc2c1nc(-c1ccccc1)n2CC1CCN(C)CC1,inactive,inactive,,
Cc1ccc(S(=O)(=O)Nc2ccc(Cl)cc2C(=O)Nc2nc(-c3ccccc3)cs2)cc1,inactive,inactive,,
COc1cc(NC(=O)C(OC(=O)CNC(=O)c2ccccc2)c2ccccc2)cc(C(F)(F)F)c1 (stereo unspecified),inactive,inactive,,
Cc1ccc(C[C@H](C(=O)O)N2C(=O)c3ccc(C(=O)O)cc3C2=O)c(C)c1,inactive,inactive,,
Cc1cc(C)nc(NC(=S)N2CCN(c3nccc4occc34)CC2)c1,inactive,inactive,,
Cc1cc(NC(=O)Nc2nnc(-c3cccnc3)s2)ccc1F,inactive,inactive,,
COc1cccc(C2c3c(ncn(-c4ccc(-c5ccccc5)cc4)c3=N)Oc3ccc4ccccc4c32)c1 (stereo unspecified),inactive,inactive,,
COc1ccc(N2Cc3cccc(C(=O)O)c3C2=O)cc1OC,inactive,inactive,,
FC(F)(F)c1ccccc1-c1nc2c(c(NCc3ccc(-c4cccnc4)cc3)n1)CCC2,inactive,inactive,,
Cc1nc(NCc2ccccc2)c2nc(-c3ccccc3)n(CCN(C)C)c2n1,inactive,inactive,,
O=C1CCCC2=C1C(c1ccncc1Cl)N=C(Nc1nc3ccccc3o1)N2 (stereo unspecified),inactive,inactive,,
OCc1ccc(-c2ccc3ncnc(NCc4ncc[nH]4)c3c2)o1,inactive,inactive,,
Cc1cc(NS(=O)(=O)c2ccc(NC(=O)C(C)(C)c3ccc(Cl)c(Cl)c3)cc2)no1,inactive,inactive,,
COc1ccc(C2c3c(nc(C)[nH]c3=O)Oc3ccc4ccccc4c32)cc1OC (stereo unspecified),inactive,inactive,,
COc1ccccc1-c1ncc(C)c(NCc2ccc(-c3cccnc3)cc2)n1,inactive,inactive,,
Cc1nc(C)c(-c2ccc3ncnc(N(C)Cc4sccc4C)c3c2)s1,inactive,inactive,,
Cc1ccc(S(=O)(=O)Nc2cnccc2C(=O)Nc2nc(C3CCC3)cs2)cc1,inactive,inactive,,
CC1=CC2/C=C(\C)CCC(O)C/C=C/C(=O)OC23C(=O)NC(CC(C)C)C3C1C (stereo unspecified),inactive,inactive,,
O=C(CSc1nnc(-c2cccc([S+](=O)([O-])N3CCCC3)c2)n1-c1ccccc1)Nc1cccc(C(F)(F)F)c1,inactive,inactive,,
O=C1CCCC2=C1C(c1[nH]ncc1Cl)NC(=NCCc1cccnc1)N2 (stereo unspecified),inactive,inactive,,

SMILES,Potency [1],Potency [2],"activity change, negative = inhibition [1]","activity change, negative = inhibition [2]"
Cn1c(NC2=NC3(CCCC3)C3=C(CCCC3=O)N2)nc2ccccc21,inactive,inactive,,
Cc1ccc(-c2ccc(=O)n(CCN)n2)cc1,inactive,inactive,,
Cc1ccc(NS(=O)(=O)c2ccc3c(c2)CCC(=O)N3)cc1C,inactive,inactive,,
Cc1ccc(OCCn2c(CCNC(=O)C3CCC3)nc3ccccc32)cc1,inactive,inactive,,
COc1cccc(C2c3c(ncn(-c4cccc(Br)c4)c3=N)Oc3ccc4ccccc4c32)c1 (stereo unspecified),inactive,inactive,,
Cc1ccc(NC(=O)c2cnn3c(-c4ccccc4)cc(C)nc23)cc1,inactive,inactive,,
C/C1=C\CC(C)(C)/C=C/C/C(C(=O)O)=C/CC1,inactive,inactive,,
O=C1CCCC2=C1C(c1[nH]ncc1Cl)N=C(Nc1nc3cc(F)ccc3o1)N2 (stereo unspecified),inactive,inactive,,
CC(=O)Nc1sc2c(c1-c1nc3ccccc3s1)CC(C)NC2 (stereo unspecified),inactive,inactive,,
O=[N+]([O-])c1ccccc1-c1nc(NCc2ccc(-c3cccnc3)cc2)c2ccccc2n1,inactive,inactive,,
COc1cc(O)c(C(CC(=O)N2CCCCCC2)c2ccc3c(c2)OCO3)c(OC)c1 (stereo unspecified),inactive,inactive,,
O=c1[nH]c2ccc(S(=O)(=O)N3CCN(S(=O)(=O)c4ccc5c(c4)OCCO5)CC3)cc2[nH]c1=O,inactive,inactive,,
COc1ccc(-c2ccc3nnc(-c4ccccc4OC)n3n2)cc1OC,inactive,inactive,,
CCCCN(C)C(=O)Cn1nc(-c2ccc(C(C)(C)C)cc2)ccc1=O,inactive,inactive,,
Cc1ccc(OCCn2c(CCNC(=O)c3cccc4[nH]ccc34)nc3ccccc32)cc1,inactive,inactive,,
CCCn1c(-c2ccc(F)cc2)nc2c(NCCN(CC)CC)nc(C)nc21,inactive,inactive,,
O=C(CNC(=O)c1ccccc1Cl)OC(C(=O)Nc1cc(C(F)(F)F)ccc1Cl)c1ccccc1 (stereo unspecified),inactive,inactive,,
CC(=O)O[C@H]1C(=O)[C@@]2(C)[C@H]([C@H](OC(=O)c3ccccc3)[C@]3(O)C[C@H](OC(=O)[C@H](O)[C@@H](NC(=O)c4ccccc4)c4ccccc4)C(C)=C1C3(C)C)[C@]1(OC(C)=O)CO[C@@H]1C[C@@H]2O,inactive,inactive,,
CCOc1ccccc1-c1nnc2n1N=C(c1cc(OC)cc(OC)c1)CS2,inactive,inactive,,
COc1ccc(C2c3c(n(CCc4ccccc4)cnc3=N)Oc3ccc4ccccc4c32)cc1OC (stereo unspecified),inactive,inactive,,
Cc1ccc(-c2cc(C(=O)N(C)c3ccccc3)c3ccccc3n2)cc1C,inactive,inactive,,

SMILES,Potency [1],Potency [2],"activity change, negative = inhibition [1]","activity change, negative = inhibition [2]"
O=C(Nc1nnc(-c2ccncc2)s1)Nc1ccc(Cl)cc1F,inactive,inactive,,
Cc1cc(C)nc(NC(=S)N2CCN(c3cccc([N+](=O)[O-])c3)CC2)c1,inactive,inactive,,
FC(F)(F)c1ccccc1-c1nc(NCc2ccc(-c3ccc4ccccc4c3)cc2)c2ccccc2n1,inactive,inactive,,
N#Cc1nc(-c2cccc3ccccc23)oc1NC1COC1,inactive,inactive,,
O=C(CNC(=O)c1ccc([N+](=O)[O-])cc1)OC(C(=O)Nc1cc(C(F)(F)F)ccc1Cl)c1ccccc1 (stereo unspecified),inactive,inactive,,
COc1ccc(OC)c(C2=Nn3c(nnc3-c3ccc(OC)c(OC)c3)SC2)c1,inactive,inactive,,
Cn1ccc2cc(-c3ccc4ncnc(NCc5cccc(F)c5)c4c3)ccc21,inactive,inactive,,
O=C1NC(=O)/C(=C/c2ccco2)N1,inactive,inactive,,
C=C1CC[C@H]2C(=C)CC[C@H]3C(=C)C(=O)O[C@@H]3[C@@H]12,inactive,inactive,,
Cc1ccc(NS(=O)(=O)c2cc3c(cc2F)NC(=O)CC3)cc1C,inactive,inactive,,
c1ccc(-c2cnc(Nc3ccc(OCCN4CCCC4)cc3)s2)cc1,inactive,inactive,,
COc1cccc(C2=Nn3c(nnc3-c3cc(OC)cc(OC)c3)SC2)c1,inactive,inactive,,
Cc1ccc(NS(=O)(=O)c2ccc3c(c2)oc(=O)n3C)cc1C,inactive,inactive,,
O=C(Cc1nnc(-c2cc3ccccc3[nH]2)o1)Nc1cc(C(F)(F)F)ccc1Cl,inactive,inactive,,
COc1cc(F)c(S(=O)(=O)N2CCCN(S(=O)(=O)c3cccc(N)c3)CC2)c(F)c1,inactive,inactive,,
O=S(=O)(c1cccc(C(F)(F)F)c1)N1CCN(S(=O)(=O)c2ccc3c(c2)OCCO3)CC1,inactive,inactive,,
C=C(C)C(=O)OC1C(OC(C)=O)/C(C=O)=C\CC/C(CO)=C/C2OC(=O)C(=C)C21 (stereo unspecified),inactive,inactive,,
CCC1CCC(C(=O)Nc2ccc(S(=O)(=O)Nc3nccs3)cc2)CC1 (stereo unspecified),inactive,inactive,,
Cc1cccc(CNc2ncnc3ccc(-c4ccc5c(ccn5C)c4)cc23)c1,inactive,inactive,,
COc1cc(F)c(S(=O)(=O)N2CCN(S(=O)(=O)c3cccc(NC(C)=O)c3)CC2)c(F)c1,inactive,inactive,,
